Changes are numbered by the printed parent chain.
Assays:
Assay in all cases: PBM; 200 nM protein, PBS
Conditions in all cases: dsDNA, one strand shown
CRX [1] = molecular target: CRX (Homo sapiens, UniProt O43186 26-111)
SIX6 [2] = molecular target: T1, SIX6 (Homo sapiens, UniProt O95475 114-200, L167I)
T1 sequence: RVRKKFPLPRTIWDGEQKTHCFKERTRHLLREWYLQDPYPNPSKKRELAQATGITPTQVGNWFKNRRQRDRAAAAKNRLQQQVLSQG

SIX6 [3] = molecular target: T2, SIX6 (Homo sapiens, UniProt O95475 114-200, L143V)
T2 sequence: T1 sequence with L30V, I54L

SIX6 [4] = molecular target: T3, SIX6 (Homo sapiens, UniProt O95475 114-200, H141N)
T3 sequence: T1 sequence with H28N, I54L

SIX6 [5] = molecular target: T4, SIX6 (Homo sapiens, UniProt O95475 114-200, T165P)
T4 sequence: T1 sequence with T52P, I54L

SIX6 [6] = molecular target: T5, SIX6 (Homo sapiens, UniProt O95475 114-200, L143I)
T5 sequence: T1 sequence with L30I, I54L

SIX6 [7] = molecular target: T6, SIX6 (Homo sapiens, UniProt O95475 114-200, T165G)
T6 sequence: T1 sequence with T52G, I54L

SIX6 [8] = molecular target: T7, SIX6 (Homo sapiens, UniProt O95475 114-200, T139Q)
T7 sequence: T1 sequence with T26Q, I54L

CRX [9] = molecular target: CRX (Homo sapiens, UniProt O43186 26-111, E42D)
SIX6 [10] = molecular target: T8, SIX6 (Homo sapiens, UniProt O95475 114-200)
T8 sequence: T1 sequence with I54L

HOXB9 [11] = molecular target: HOXB9 (Homo sapiens, UniProt P17482 171-250, T197M)
HOXC9 [12] = molecular target: HOXC9 (Homo sapiens, UniProt P31274 178-260, K195R)
HOXA7 [13] = molecular target: HOXA7 (Homo sapiens, UniProt P31268 116-202)
HOXC10 [14] = molecular target: HOXC10 (Homo sapiens, UniProt Q9NYD6 254-340)
HOXB9 [15] = molecular target: HOXB9 (Homo sapiens, UniProt P17482 171-250)
HOXC9 [16] = molecular target: HOXC9 (Homo sapiens, UniProt P31274 178-260)
HOXD13 [17] = molecular target: HOXD13 (Homo sapiens, UniProt P35453 263-343, T313R)
HOXC9 [18] = molecular target: HOXC9 (Homo sapiens, UniProt P31274 178-260, R193K)
HOXD13 [19] = molecular target: HOXD13 (Homo sapiens, UniProt P35453 263-343)
HOXC10 [20] = molecular target: HOXC10 (Homo sapiens, UniProt Q9NYD6 254-340, K271E)
HOXD13 [21] = molecular target: HOXD13 (Homo sapiens, UniProt P35453 263-343, T313A)
HOXB9 [22] = molecular target: HOXB9 (Homo sapiens, UniProt P17482 171-250, R186Q)
HOXC9 [23] = molecular target: HOXC9 (Homo sapiens, UniProt P31274 178-260, R222W)
HOXA7 [24] = molecular target: HOXA7 (Homo sapiens, UniProt P31268 116-202, W177C)
CRX [25] = molecular target: CRX (Homo sapiens, UniProt O43186 26-111, R41L)
HOXA4 [26] = molecular target: HOXA4 (Homo sapiens, UniProt Q00056 201-287, W262R)
PRRX1 [27] = molecular target: PRRX1 (Homo sapiens, UniProt P54821 80-166, F113S)
HOXA4 [28] = molecular target: HOXA4 (Homo sapiens, UniProt Q00056 201-287, R217L)
HOXA4 [29] = molecular target: HOXA4 (Homo sapiens, UniProt Q00056 201-287)
HOXA4 [30] = molecular target: HOXA4 (Homo sapiens, UniProt Q00056 201-287, W262F)
PRRX1 [31] = molecular target: PRRX1 (Homo sapiens, UniProt P54821 80-166)
VENTX [32] = molecular target: T9, VENTX (Homo sapiens, UniProt O95231 78-163, R121Q)
T9 sequence: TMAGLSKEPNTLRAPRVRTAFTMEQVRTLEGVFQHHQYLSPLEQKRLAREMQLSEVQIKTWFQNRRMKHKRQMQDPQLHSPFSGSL

VENTX [33] = molecular target: T10, VENTX (Homo sapiens, UniProt O95231 78-163, Y115F)
T10 sequence: T9 sequence with Y38F, Q44R

PITX2 = PITX2 (Homo sapiens, UniProt Q99697 72-157)

Sequence of CRX (Homo sapiens, UniProt O43186 26-111) (O43186 26-111): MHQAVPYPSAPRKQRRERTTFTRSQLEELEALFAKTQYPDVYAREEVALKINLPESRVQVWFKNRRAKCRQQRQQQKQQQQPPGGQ
Sequence of HOXC9 (Homo sapiens, UniProt P31274 178-260, K195R) (P31274 178-260 K195R): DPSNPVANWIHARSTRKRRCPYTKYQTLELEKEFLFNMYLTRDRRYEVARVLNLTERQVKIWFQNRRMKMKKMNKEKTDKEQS
Sequence of CRX (Homo sapiens, UniProt O43186 26-111, R41L) (O43186 26-111 R41L): as the sequence (O43186 26-111) above, with R16L counted along it
Sequence of CRX (Homo sapiens, UniProt O43186 26-111, E42D) (O43186 26-111 E42D): as the sequence (O43186 26-111) above, with E17D counted along it
Sequence of HOXC9 (Homo sapiens, UniProt P31274 178-260) (P31274 178-260): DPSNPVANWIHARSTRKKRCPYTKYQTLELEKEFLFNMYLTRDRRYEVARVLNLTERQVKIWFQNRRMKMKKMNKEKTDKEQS
Sequence of HOXC9 (Homo sapiens, UniProt P31274 178-260, R193K) (P31274 178-260 R193K): as the sequence (P31274 178-260) above, with R16K counted along it
Sequence of HOXA7 (Homo sapiens, UniProt P31268 116-202, W177C) (P31268 116-202 W177C): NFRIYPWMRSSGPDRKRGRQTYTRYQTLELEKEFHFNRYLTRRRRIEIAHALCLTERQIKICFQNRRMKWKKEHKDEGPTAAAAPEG
Sequence of HOXA7 (Homo sapiens, UniProt P31268 116-202) (P31268 116-202): as the sequence (P31268 116-202 W177C) above, with C62W counted along it
Sequence of HOXC9 (Homo sapiens, UniProt P31274 178-260, R222W) (P31274 178-260 R222W): as the sequence (P31274 178-260) above, with R45W counted along it
Sequence of HOXD13 (Homo sapiens, UniProt P35453 263-343) (P35453 263-343): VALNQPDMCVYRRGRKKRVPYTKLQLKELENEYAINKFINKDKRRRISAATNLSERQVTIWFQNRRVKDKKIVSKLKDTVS
Sequence of HOXA4 (Homo sapiens, UniProt Q00056 201-287) (Q00056 201-287): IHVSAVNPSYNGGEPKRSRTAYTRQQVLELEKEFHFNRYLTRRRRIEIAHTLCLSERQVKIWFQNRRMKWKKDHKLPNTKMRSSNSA
Sequence of HOXC10 (Homo sapiens, UniProt Q9NYD6 254-340, K271E) (Q9NYD6 254-340 K271E): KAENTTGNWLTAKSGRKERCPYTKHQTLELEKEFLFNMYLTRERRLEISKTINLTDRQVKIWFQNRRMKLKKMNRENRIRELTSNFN
Sequence of HOXB9 (Homo sapiens, UniProt P17482 171-250) (P17482 171-250): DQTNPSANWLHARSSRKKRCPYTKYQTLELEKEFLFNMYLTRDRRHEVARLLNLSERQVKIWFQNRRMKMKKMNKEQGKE
Sequence of HOXB9 (Homo sapiens, UniProt P17482 171-250, R186Q) (P17482 171-250 R186Q): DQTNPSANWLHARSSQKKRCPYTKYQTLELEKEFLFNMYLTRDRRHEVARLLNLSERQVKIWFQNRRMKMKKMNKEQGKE
Sequence of HOXA4 (Homo sapiens, UniProt Q00056 201-287, W262R) (Q00056 201-287 W262R): as the sequence (Q00056 201-287) above, with W62R counted along it
Sequence of HOXD13 (Homo sapiens, UniProt P35453 263-343, T313A) (P35453 263-343 T313A): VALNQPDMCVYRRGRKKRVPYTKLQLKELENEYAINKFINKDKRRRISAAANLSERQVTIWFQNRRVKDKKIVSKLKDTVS
Sequence of HOXA4 (Homo sapiens, UniProt Q00056 201-287, W262F) (Q00056 201-287 W262F): as the sequence (Q00056 201-287) above, with W62F counted along it
Sequence of PRRX1 (Homo sapiens, UniProt P54821 80-166, F113S) (P54821 80-166 F113S): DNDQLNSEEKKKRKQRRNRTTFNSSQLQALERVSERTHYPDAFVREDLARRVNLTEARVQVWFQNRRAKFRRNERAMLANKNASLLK
Sequence of PRRX1 (Homo sapiens, UniProt P54821 80-166) (P54821 80-166): as the sequence (P54821 80-166 F113S) above, with S34F counted along it
Sequence of HOXC10 (Homo sapiens, UniProt Q9NYD6 254-340) (Q9NYD6 254-340): as the sequence (Q9NYD6 254-340 K271E) above, with E18K counted along it
Sequence of HOXA4 (Homo sapiens, UniProt Q00056 201-287, R217L) (Q00056 201-287 R217L): as the sequence (Q00056 201-287) above, with R17L counted along it
Sequence of HOXB9 (Homo sapiens, UniProt P17482 171-250, T197M) (P17482 171-250 T197M): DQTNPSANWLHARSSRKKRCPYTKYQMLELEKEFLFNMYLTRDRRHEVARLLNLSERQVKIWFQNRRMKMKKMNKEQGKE
Sequence of HOXD13 (Homo sapiens, UniProt P35453 263-343, T313R) (P35453 263-343 T313R): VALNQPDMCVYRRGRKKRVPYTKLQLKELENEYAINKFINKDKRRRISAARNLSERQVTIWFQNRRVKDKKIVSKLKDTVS

With CCCTGATC the binding signal (CRX [1]) was 10.2 upbm affinity estimate (log intensity, higher = more binding, comparable within an allelic series), the binding signal (SIX6 [2]) was 10.2 upbm affinity estimate (log intensity, higher = more binding, comparable within an allelic series) and the binding signal (SIX6 [3]) was 9.63 upbm affinity estimate (log intensity, higher = more binding, comparable within an allelic series). The binding signal (SIX6 [4]) was 10.2 upbm affinity estimate (log intensity, higher = more binding, comparable within an allelic series), the binding signal (SIX6 [5]) was 9.31 upbm affinity estimate (log intensity, higher = more binding, comparable within an allelic series) and the binding signal (SIX6 [6]) was 9.69 upbm affinity estimate (log intensity, higher = more binding, comparable within an allelic series). For the same sequence, the binding signal (SIX6 [7]) was 10.3 upbm affinity estimate (log intensity, higher = more binding, comparable within an allelic series), the binding signal (SIX6 [8]) was 10.4 upbm affinity estimate (log intensity, higher = more binding, comparable within an allelic series) and the binding signal (CRX [9]) was 10 upbm affinity estimate (log intensity, higher = more binding, comparable within an allelic series). For the same sequence, the binding signal (SIX6 [10]) was 10.2 upbm affinity estimate (log intensity, higher = more binding, comparable within an allelic series).
In the case of ATTTATGG, the binding signal (CRX [1]) is reported as 10.2 upbm affinity estimate (log intensity, higher = more binding, comparable within an allelic series), the binding signal (HOXB9 [11]) is reported as 9.79 upbm affinity estimate (log intensity, higher = more binding, comparable within an allelic series) and the binding signal (HOXC9 [12]) is reported as 12.7 upbm affinity estimate (log intensity, higher = more binding, comparable within an allelic series). The binding signal (HOXA7 [13]) was 10.6 upbm affinity estimate (log intensity, higher = more binding, comparable within an allelic series), the binding signal (HOXC10 [14]) was 12.5 upbm affinity estimate (log intensity, higher = more binding, comparable within an allelic series) and the binding signal (HOXB9 [15]) was 12.1 upbm affinity estimate (log intensity, higher = more binding, comparable within an allelic series). The binding signal (CRX [9]) was 9.96 upbm affinity estimate (log intensity, higher = more binding, comparable within an allelic series), the binding signal (HOXC9 [16]) was 12.9 upbm affinity estimate (log intensity, higher = more binding, comparable within an allelic series) and the binding signal (HOXD13 [17]) was 10.8 upbm affinity estimate (log intensity, higher = more binding, comparable within an allelic series). For the same sequence, the binding signal (HOXC9 [18]) was 12.8 upbm affinity estimate (log intensity, higher = more binding, comparable within an allelic series), the binding signal (HOXD13 [19]) was 12.1 upbm affinity estimate (log intensity, higher = more binding, comparable within an allelic series) and the binding signal (HOXC10 [20]) was 11.7 upbm affinity estimate (log intensity, higher = more binding, comparable within an allelic series). For the same sequence, the binding signal (HOXD13 [21]) was 11.8 upbm affinity estimate (log intensity, higher = more binding, comparable within an allelic series), the binding signal (HOXB9 [22]) was 11.8 upbm affinity estimate (log intensity, higher = more binding, comparable within an allelic series) and the binding signal (HOXC9 [23]) was 11.2 upbm affinity estimate (log intensity, higher = more binding, comparable within an allelic series). The binding signal (HOXA7 [24]) was 8.83 upbm affinity estimate (log intensity, higher = more binding, comparable within an allelic series) and the binding signal (CRX [25]) was 9.82 upbm affinity estimate (log intensity, higher = more binding, comparable within an allelic series).
ACCAGCCC was tested, and the binding signal (CRX [1]) was 8.23 upbm affinity estimate (log intensity, higher = more binding, comparable within an allelic series), the binding signal (HOXC9 [12]) was 9.73 upbm affinity estimate (log intensity, higher = more binding, comparable within an allelic series) and the binding signal (CRX [9]) was 8.32 upbm affinity estimate (log intensity, higher = more binding, comparable within an allelic series). The binding signal (HOXC9 [16]) was 9.8 upbm affinity estimate (log intensity, higher = more binding, comparable within an allelic series), the binding signal (HOXC9 [18]) was 9.71 upbm affinity estimate (log intensity, higher = more binding, comparable within an allelic series) and the binding signal (HOXC9 [23]) was 9.62 upbm affinity estimate (log intensity, higher = more binding, comparable within an allelic series). The binding signal (CRX [25]) was 8.17 upbm affinity estimate (log intensity, higher = more binding, comparable within an allelic series).
For CCCGTCCC, the binding signal (CRX [1]) was 8.36 upbm affinity estimate (log intensity, higher = more binding, comparable within an allelic series), the binding signal (HOXA4 [26]) was 9.79 upbm affinity estimate (log intensity, higher = more binding, comparable within an allelic series) and the binding signal (PRRX1 [27]) was 9.36 upbm affinity estimate (log intensity, higher = more binding, comparable within an allelic series). For the same sequence, the binding signal (HOXA4 [28]) was 9.77 upbm affinity estimate (log intensity, higher = more binding, comparable within an allelic series), the binding signal (CRX [9]) was 8.37 upbm affinity estimate (log intensity, higher = more binding, comparable within an allelic series) and the binding signal (HOXA4 [29]) was 9.89 upbm affinity estimate (log intensity, higher = more binding, comparable within an allelic series). For the same sequence, the binding signal (CRX [25]) was 8.4 upbm affinity estimate (log intensity, higher = more binding, comparable within an allelic series), the binding signal (HOXA4 [30]) was 9.95 upbm affinity estimate (log intensity, higher = more binding, comparable within an allelic series) and the binding signal (PRRX1 [31]) was 9.4 upbm affinity estimate (log intensity, higher = more binding, comparable within an allelic series).
For ATTATCTC, the binding signal (CRX [1]) was 11.7 upbm affinity estimate (log intensity, higher = more binding, comparable within an allelic series), the binding signal (HOXC9 [12]) was 11.4 upbm affinity estimate (log intensity, higher = more binding, comparable within an allelic series) and the binding signal (CRX [9]) was 11.5 upbm affinity estimate (log intensity, higher = more binding, comparable within an allelic series). For the same sequence, the binding signal (HOXC9 [16]) was 11.4 upbm affinity estimate (log intensity, higher = more binding, comparable within an allelic series), the binding signal (HOXC9 [18]) was 11.4 upbm affinity estimate (log intensity, higher = more binding, comparable within an allelic series) and the binding signal (CRX [25]) was 11.5 upbm affinity estimate (log intensity, higher = more binding, comparable within an allelic series).
With CAGATTAA the binding signal (CRX [1]) was 13.1 upbm affinity estimate (log intensity, higher = more binding, comparable within an allelic series), the binding signal (VENTX [32]) was 10.7 upbm affinity estimate (log intensity, higher = more binding, comparable within an allelic series) and the binding signal (VENTX [33]) was 10.7 upbm affinity estimate (log intensity, higher = more binding, comparable within an allelic series). The binding signal (CRX [9]) was 13.1 upbm affinity estimate (log intensity, higher = more binding, comparable within an allelic series) and the binding signal (PITX2) was 12.5 upbm affinity estimate (log intensity, higher = more binding, comparable within an allelic series).
AGCGTCCG was tested, and the binding signal (CRX [1]) was 8.29 upbm affinity estimate (log intensity, higher = more binding, comparable within an allelic series), the binding signal (HOXA7 [13]) was 8.2 upbm affinity estimate (log intensity, higher = more binding, comparable within an allelic series) and the binding signal (CRX [9]) was 8.33 upbm affinity estimate (log intensity, higher = more binding, comparable within an allelic series). The binding signal (HOXA7 [24]) was 8.37 upbm affinity estimate (log intensity, higher = more binding, comparable within an allelic series) and the binding signal (CRX [25]) was 8.29 upbm affinity estimate (log intensity, higher = more binding, comparable within an allelic series).

From article PMC11006913
